Compound activity from PubChem BioAssay.
In the library only some 1.8% were active in any assay of this set; here they are far more common.
TRPML1 blocker: human mucolipin-1 channel inhibition. Q9GZU1. TRPML1-inducible cells, Ca2+ dye fluorescence, FDSS; active compounds read low; inhibition of EC80 agonist-evoked calcium signal. activity change, negative = inhibition, % (no concentration beside the values). 390,000 compounds, 0.02% hits. AID 624415; in the data active means activity change below about -50%; inconclusive means between about -30% and that limit;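 further: stimulus is agonist 54-4 at its EC80 concentration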
Target sequence (Q9GZU1 whole entry, looked up): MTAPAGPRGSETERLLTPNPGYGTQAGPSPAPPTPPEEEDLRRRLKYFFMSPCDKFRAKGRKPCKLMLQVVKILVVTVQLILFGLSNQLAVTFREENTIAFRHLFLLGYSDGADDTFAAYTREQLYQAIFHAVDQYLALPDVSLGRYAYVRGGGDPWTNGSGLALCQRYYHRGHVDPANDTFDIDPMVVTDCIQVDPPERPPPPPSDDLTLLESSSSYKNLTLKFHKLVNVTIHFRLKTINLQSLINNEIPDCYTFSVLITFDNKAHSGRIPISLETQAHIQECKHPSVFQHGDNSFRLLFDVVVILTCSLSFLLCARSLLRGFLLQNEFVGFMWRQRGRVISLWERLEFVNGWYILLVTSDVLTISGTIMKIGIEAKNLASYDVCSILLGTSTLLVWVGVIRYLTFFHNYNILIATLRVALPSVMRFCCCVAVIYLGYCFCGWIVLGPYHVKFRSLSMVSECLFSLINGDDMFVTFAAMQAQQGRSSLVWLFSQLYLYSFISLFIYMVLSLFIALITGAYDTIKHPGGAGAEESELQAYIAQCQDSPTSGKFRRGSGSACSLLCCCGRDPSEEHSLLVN
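Calcium fluorescence in TRPML1-DL cells induced overnight with Tet: a 110 s read after compound pin addition, then a 110 s antagonist read after challenge with 54-4 at 4 uM final (EC80).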
TRPML1 ag: agonists of human TRPML1 channel. Q9GZU1. TRPML1-expressing cells, Ca2+ dye fluorescence, FDSS. activation, % (test concentration not listed). 410,000 compounds, 0.12% hits. AID 624414; in the data active means activation above about 50%; inconclusive means mostly about 30% to 49%
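In this qHTS format, compounds were pin-transferred onto Ca8-dye-loaded TRPML1-DL cells induced with Tet overnight, and intracellular Ca2+ fluorescence was recorded kinetically for 110 s after a 10 s baseline. A subsequent 4uM final 54-4 (EC80) addition followed by a second 110 s read served as the antagonist phase.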
GLP-1R agonist: activates the human GLP-1 receptor. HEK293 GLP-1R CRE-luciferase, luminescence, 4-6 h; cells express a hypersensitive GLP-1R form. Potency, µM (titrated, usually from 45.6 µM), most hits filed as activators. 380,000 compounds, 0.007% hits. AID 624172
GLP1R inv ag: GLP-1 receptor (human) inverse agonism; P43220; HEK293 GLP-1R CRE-luciferase, luminescence, 24 h; GLP-1R form is constitutively active; Potency, µM (highest dose often 38.3 µM), hits mostly inhibitors; 410,000 compounds, 1.6% hits; AID 624417; further: nearly all actives have a fitted effect of over 55% in size
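Cells are plated, allowed 12 hours at 37 deg C, then treated with compounds for 24 hr before luciferase detection reagent is added and luminescence is read after 12 min at room temperature. The HEK293 line carries constitutively active GLP-1R with a cAMP-responsive reporter.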
HEK293 tox: cytotoxic in the GLP-1 receptor inverse agonist counter-screen; HEK293 cAMP-luciferase reporter cells, luminescence, 24 h; Potency, µM (doses to about 38.3 µM), most hits filed as inhibitors; 410,000 compounds, 0.13% hits; AID 624418;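 further: loss of luciferase light is scored as toxicity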
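To flag toxic compounds, the library was rerun on cells for 24 hr at 37 deg C and 5% CO2. Viability-linked luminescence was captured 12 min after adding luciferase detection reagent.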
Large screens that a line does not name were inactive. Unless noted, the call rests on the fitted dose curve; in most records, active means well fitted curve in the direction sought with a large enough effect; inconclusive means small, poorly fitted or top-dose-only effect, or another doubt; inactive means no such curve, though single readings can be large; an effect the other way counts as inactive or inconclusive.

Cc1[nH][nH]c(=O)c1C(c1c(C)[nH][nH]c1=O)c1cn(Cc2ccc(F)cc2)c2ccccc12	GLP1R inv ag 2µM, HEK293 tox inconclusive
Cc1ccccc1OCCNc1cc(N2CC(C)NC(C)C2)ccc1[N+](=O)[O-] (configuration not stated)	GLP1R inv ag 7.9µM, HEK293 tox inconclusive
Cc1ccc(CNC(=O)c2ccc(CSCc3ccc(Cl)cc3)o2)cc1	GLP1R inv ag 10µM (no result: GLP-1R agonist)
CCc1ccc(CNC(=O)CN2C(=O)CCn3nc(-c4cn(C)c5ccccc45)cc32)cc1	none (no result: GLP-1R agonist)
CNCCC=C1c2ccccc2C=Cc2ccccc21	GLP1R inv ag 5.01µM
COC(=O)N/N=C\c1ccc(OC/C=C/c2ccccc2)cc1	none
O=S(=O)(NC(=NCc1ccccc1)c1ccc(F)cc1)c1ccc(Cl)cc1	GLP1R inv ag 11µM
CN(C)S(=O)(=O)c1cccc(NC(=S)NC(=O)C2CCCCC2)c1	GLP1R inv ag inconclusive
CN(C(=O)CSc1nc2ccc(NC(=O)CCc3ccccc3)cc2s1)c1ccccc1	GLP1R inv ag 8.9µM, HEK293 tox inconclusive (no result: GLP-1R agonist)
CN1CCN(CCCNC(=O)c2ccc(CSCc3cccc(Cl)c3)o2)CC1	GLP1R inv ag 10µM
Cc1c(CC(=O)NCc2ccc(F)cc2)c(=O)oc2cc(O)c(Cl)cc12	none (no result: GLP-1R agonist)
CCOc1ccc(CC(=O)Nc2c(C(=O)Nc3ccc(OC)cc3OC)oc3ccccc23)cc1	none
Cc1ccc(NC(=O)CSc2nnc3[nH]c(=O)cc(-c4ccccc4)n23)cc1Cl	none (no result: GLP-1R agonist)
C[C@@H]1CN([C@@H](C)CO)C(=O)Cc2cc(NC(=O)Nc3ccc(C(F)(F)F)cc3)ccc2O[C@@H]1CN(C)S(=O)(=O)c1ccc(Cl)cc1	GLP1R inv ag 5.6µM, HEK293 tox inconclusive
CC(=O)c1ccc(NC(=O)c2ccc(-c3nc(COc4ccc(C)cc4)c(C)o3)cc2)cc1	none (no result: GLP-1R agonist)
C=CCCN(C(CC(C)C)C(=O)OC)S(=O)(=O)c1cc(Br)ccc1Br (configuration not stated)	GLP1R inv ag 11µM
COC(=O)c1ccccc1-c1ccc(/C=N/Nc2nc(N3CCCC3)nc(N3CCCC3)n2)o1	GLP1R inv ag 10µM, HEK293 tox inconclusive
Cc1ccccc1NC(=O)CSc1cn(CC(=O)N2CCCCCC2)c2ccccc12	none (no result: GLP-1R agonist)
Cn1c(-c2c(N)n(CCc3ccccc3)c3nc4ccccc4nc23)nc2ccccc21	GLP1R inv ag inconclusive
CCn1c(COc2ccccc2OC)nc2ccccc21	none
CC(C)(C)NC(=O)C(c1ccc(C(F)(F)F)cc1)n1c(=O)c(-c2cc3ccccc3[nH]2)nc2ccccc21 (configuration not stated)	GLP1R inv ag 2.8µM (no result: TRPML1 blocker, TRPML1 ag, GLP-1R agonist)
Cc1ccc2cc3c(NS(=O)(=O)c4cccc5nonc45)nn(CC(C)C)c3nc2c1	GLP1R inv ag 10µM
CCCCS/C(N)=N/N=C/c1ccccc1O	GLP1R inv ag inconclusive, HEK293 tox 2.82µM
COc1cccc(NS(=O)(=O)c2cc(-c3cnc(C4CC4)o3)ccc2C)c1	GLP1R inv ag inconclusive (no result: GLP-1R agonist)
Cc1ccc(-n2cnc3cc(C(=O)NCc4ccc(F)cc4)ccc32)c(C)c1	GLP1R inv ag inconclusive (no result: GLP-1R agonist)
COc1ccccc1C(=O)Nc1ccc(-c2cc(C(F)(F)F)nn2-c2ccccc2)cc1	GLP1R inv ag 5.62µM, HEK293 tox inconclusive (no result: GLP-1R agonist)
COc1cc(Cl)c(C)cc1NC(=O)Cn1cnc2sc(C)c(S(=O)(=O)N3CCCCC3)c2c1=O	GLP1R inv ag inconclusive (no result: GLP-1R agonist)
COc1cccc(CNC(=O)c2ccc(-n3c(C)cc4c3CCCC4)cc2)c1	none (no result: GLP-1R agonist)
COc1cccc(-c2nnc(SCC(=O)N3CC(C)CC(C)C3)o2)c1 (configuration not stated)	GLP1R inv ag 11µM
